TRb SRC2 PPI = TRbeta-SRC2 interaction inhibition; P10828; TRbeta-SRC2 peptide binding, fluorescence polarization; receptor liganded with 1 µM T3; Potency, µM (top dose mostly 106 µM), actives largely listed as inhibitors; actives 0.065% (n = 280,000); note: nearly all actives have a fitted effect of over 50% in size
Target sequence (P10828 whole entry, looked up): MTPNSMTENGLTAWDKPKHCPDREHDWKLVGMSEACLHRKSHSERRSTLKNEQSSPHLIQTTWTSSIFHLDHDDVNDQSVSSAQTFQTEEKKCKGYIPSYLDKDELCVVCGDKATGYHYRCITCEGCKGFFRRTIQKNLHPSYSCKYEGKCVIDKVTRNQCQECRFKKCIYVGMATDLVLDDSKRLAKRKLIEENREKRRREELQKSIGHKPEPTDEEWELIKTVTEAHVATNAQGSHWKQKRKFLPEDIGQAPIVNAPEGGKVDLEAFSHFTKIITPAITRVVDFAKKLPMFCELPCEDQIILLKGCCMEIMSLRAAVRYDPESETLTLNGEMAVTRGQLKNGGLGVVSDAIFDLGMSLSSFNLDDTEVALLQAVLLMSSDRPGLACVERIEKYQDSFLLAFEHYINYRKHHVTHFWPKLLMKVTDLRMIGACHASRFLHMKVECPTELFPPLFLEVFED
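Assay buffer: 20 mM Tris-HCl, 100 mM NaCl, 10% glycerol, 1 mM EDTA, 0.01% NP-40, 1 mM DTT, 1 uM T3, 5% DMSO; TRb LBD 0.6 uM, Texas Red SRC2 20 nM; FP after 5 hr.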
Tau fluor cs = counter-screen for tau fibril formation inhibitors. tau K18 P301L Alexa594 fluorescence, heparin fibrillization. Potency, µM (titrated, usually from 57.7 µM). actives 0.93% (n = 280,000). AID 1463; note: nearly all actives have a fitted effect of over 55% in size
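Human K18 P301L tau (15 uM unlabeled plus 0.24 uM Alexa 594-labeled, final) in 100 mM sodium acetate pH 7 was mixed with compound and 20 uM heparin and incubated 6 hr at 37 C.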
TexasRed fluor = alters Texas Red total fluorescence, flagging assay interference. TRb/SRC2 Texas Red total fluorescence interference. Potency, µM (top dose mostly 106 µM). actives 0.29% (n = 280,000). AID 1479; active = well fitted curve in either direction with a large enough effect; inconclusive = small, poorly fitted or top-dose-only effect
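Human TRβ ligand-binding domain (0.6 uM) and Texas Red SRC2 peptide (20 nM) in Tris buffer with 1 uM T3 and 5% DMSO were incubated with pinned compound for 5 hr at ambient temperature. Total fluorescence was computed as S + 2P (555/632 nm).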
Tau FP inhib = blocks human tau fibril formation measured by polarization; AID 1468; Potency, µM (doses to about 57.7 µM), usual class: inhibitors; K18 P301L tau heparin fibrillization, Alexa594 FP, 6 h; actives 0.39% (n = 280,000); note: nearly all actives have a fitted effect of over 55% in size
Target sequence (P10636 561-689 P618L limits assumed): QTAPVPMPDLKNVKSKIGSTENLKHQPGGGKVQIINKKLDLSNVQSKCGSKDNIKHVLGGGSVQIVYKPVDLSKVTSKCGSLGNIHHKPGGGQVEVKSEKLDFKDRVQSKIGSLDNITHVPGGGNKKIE
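Read-out: fluorescence polarization of Alexa 594-labeled tau (0.24 uM), 555 nm excitation, 632 nm emission. Mixtures held 15 uM unlabeled K18 P301L, compound and 20 uM heparin, pH 7 acetate buffer, incubated 6 hr at 37 C.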
Tau ThT inhib = blocks human tau fibril formation measured by thioflavin T; P10636; recombinant tau K18 P301L (four-repeat tau fragment), heparin-induced fibrillization, ThT fluorescence; Potency, µM (titrated, usually from 57.4 µM), hits mostly inhibitors; actives 2.1% (n = 270,000); AID 1460; note: nearly all actives have a fitted effect of over 55% in size
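Aggregation was driven by heparin (20 uM final) acting on recombinant tau […] bearing P301L in 100 mM sodium acetate pH 7; fibrils were detected with Thioflavin T.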
KDM4E inh = blocks human JMJD2E demethylase activity | JMJD2E catalytic domain, FDH-coupled NADH fluorescence (FDH is formaldehyde dehydrogenase) | Potency, µM (series often up to 57.1 µM), actives largely listed as inhibitors | actives 1.6% (n = 230,000); active = well fitted inhibition curve with a large enough effect, not every such curve was filed as active; inconclusive = small, poorly fitted or top-dose-only effect, or another doubt; inactive = no such curve, though single readings can be large or run the other way; note: nearly all actives have a fitted effect of over 50% in size
Of the large screens only hits and unclear results are named; the others gave an inactive call; [ ] = remark or other dose. The list is not random: actives were taken first. Their share in the collection is about 3.5%. Unless noted, calls come from the whole dose curve; as a rule, active = well fitted curve in the direction sought with a large enough effect; inconclusive = small, poorly fitted or top-dose-only effect, or another doubt; inactive = no such curve, though single readings can be large; an effect the other way counts as inactive or inconclusive.

Clc1cccc(-n2ncc3c(Nc4ccc5c(c4)OCCO5)ncnc32)c1	Tau fluor cs 6.31µM[quencher], Tau FP inhib inconclusive, Tau ThT inhib inconclusive (no result: KDM4E inh)
CC(=O)Nc1ccc(Nc2cc(C)nc3c(-c4ccccc4)cnn23)cc1	Tau fluor cs 16µM[quencher], Tau ThT inhib inconclusive, KDM4E inh inconclusive
CCCC(=O)NCc1nc2cccnc2n1Cc1ccc(F)cc1	Tau fluor cs inconclusive, Tau FP inhib inconclusive, Tau ThT inhib inconclusive (no result: KDM4E inh)
Cc1cc(C)c2c(=O)n(CC(=O)Nc3cccc(Cl)c3C)sc2n1	Tau fluor cs inconclusive, Tau FP inhib 20µM, KDM4E inh inconclusive (no result: Tau ThT inhib)
CCc1ccc(NC(=O)Nc2ccc3c(c2)N(C)C(=O)CS3)cc1	Tau fluor cs 18µM[quencher], Tau FP inhib inconclusive
C=CCc1ccccc1OCCNCc1ccccc1	KDM4E inh inconclusive
CCOc1ccccc1NC1=NC2CS(=O)(=O)CC2S1 (configuration not stated)	none (no result: Tau ThT inhib)
O=C(CCN1CCOCC1)N/N=C/c1cc([N+](=O)[O-])ccc1OC(F)F	none
CCC(Sc1nc2ccccc2c(=O)[nH]1)C(=O)Nc1ccc(C(C)=O)cc1 (configuration not stated)	Tau ThT inhib inconclusive
CC(=O)C1=C(C)NC(SCC(=O)c2ccc(Cl)cc2)=C(C#N)C1c1ccco1 (configuration not stated)	Tau fluor cs inconclusive, Tau ThT inhib inconclusive
CCc1ccc(NC(=O)CSC2=C(C#N)C(c3ccco3)C3=C(CCCC3=O)N2)cc1 (configuration not stated)	Tau fluor cs inconclusive
O=C(NCCCO)c1ccc2nc(-c3ccco3)c(-c3ccco3)nc2c1	Tau fluor cs 4.5µM[quencher], TexasRed fluor inconclusive, Tau FP inhib 8.9µM, Tau ThT inhib 5µM, KDM4E inh 13µM
Cc1ccccc1NS(=O)(=O)c1ccc(Br)s1	TexasRed fluor 112µM[quencher] (no result: KDM4E inh)
CCCc1nnc(NC(=O)CSc2nnc3c4ccccc4n(CC)c3n2)s1	none (no result: KDM4E inh)
CC(=O)OCOC(c1ccc2ccccc2c1)P(=O)(OCOC(C)=O)OCOC(C)=O (configuration not stated)	none (no result: KDM4E inh)
O=C(NCc1ccc2c(c1)OCO2)C1CCC(=O)N1C1CCCCC1 (configuration not stated)	none
O=c1c(N2CCc3ccccc3C2)csc2ccccc12	Tau ThT inhib 14.1µM (no result: KDM4E inh)
O=C(O)COc1ccccc1/C=N/Nc1ccc(S(=O)(=O)N2CCOCC2)cc1[N+](=O)[O-]	Tau ThT inhib inconclusive
O=C(Nc1cc2c(cc1C(=O)c1ccccc1Cl)OCCO2)c1ccccc1	TRb SRC2 PPI inconclusive, Tau fluor cs inconclusive, TexasRed fluor 0.0891µM[quencher], Tau FP inhib inconclusive (no result: KDM4E inh)
O=C(Nc1cc(S(=O)(=O)N2CCOCC2)ccc1N1CCCC1)c1ccc2c(c1)S(=O)(=O)c1ccccc1C2=O	Tau fluor cs inconclusive, Tau FP inhib inconclusive, Tau ThT inhib 25µM
COc1cccc(NC(=O)Cn2c(CCC(=O)O)ccc2-c2ccc(Cl)cc2)c1	KDM4E inh 28µM
Cc1ccc(C)n1-c1sc2c(c1C(=O)O)CCCC2	Tau FP inhib inconclusive, Tau ThT inhib inconclusive
COc1ccc(Nc2nc3c(S(=O)(=O)c4ccccc4)nnn3c3ccc(Cl)cc23)cc1	Tau FP inhib inconclusive (no result: KDM4E inh)
Cc1nc2cc(N=NC3=C(O)CCCC3=O)ccc2s1	Tau ThT inhib 16µM
COc1ccc(-c2noc(CCC(=O)Nc3ccccc3Cl)n2)cc1OC	TexasRed fluor 0.004µM[quencher], Tau ThT inhib inconclusive (no result: KDM4E inh)
CN(c1ccccc1C(=O)NC1CCCCC1)S(=O)(=O)c1ccccc1	none
N[C@H](C(=O)O)c1nn[nH]n1	KDM4E inh 20µM
O=C(Nc1ccc([N+](=O)[O-])cc1)C(=O)Nc1cccc(C(=O)O)c1	Tau ThT inhib inconclusive
CC(C)c1nc2ccccc2c2nnc(SCC(=O)NCc3ccco3)n12	none
CC1=CC(=O)C=C(C)C1=NOS(=O)(=O)c1ccccc1	Tau fluor cs inconclusive, Tau FP inhib inconclusive, Tau ThT inhib 14µM
O=C(c1ccccc1)n1ccc2ccccc21	none
Cc1ccc(Cn2nnc3c(=O)[nH]c(C4CCN(C(=O)Cc5ccccc5F)CC4)nc32)cc1	none (no result: KDM4E inh)
CCN1C(=O)/C(=C2/C=Cc3ccccc3N2CC)SC1=S	Tau fluor cs inconclusive, Tau ThT inhib 13µM
c1ccc2c(c1)Nc1cc3ccccc3cc1S2	Tau fluor cs inconclusive, Tau FP inhib inconclusive, Tau ThT inhib 2.24µM
Cc1cccc(NC(=O)c2oc3ccccc3c2NC(=O)Cc2coc3ccc(C(C)C)cc23)c1	Tau FP inhib inconclusive (no result: KDM4E inh)
COc1cccc(/C=N/Nc2nccnc2Cl)c1O	Tau ThT inhib inconclusive, KDM4E inh inconclusive
CC(=O)N1CCN(C(=S)Nc2cc(S(=O)(=O)N3CCOCC3)ccc2Cl)CC1	none
O=C(NC(=S)Nc1ccc(N2CCOCC2)cc1)c1cccc(Cl)c1	Tau fluor cs inconclusive, Tau ThT inhib 13µM
CC1=C(C(=O)Nc2ccc(Cl)cc2)C(c2ccccc2F)n2nc(SCc3cccc(Cl)c3)nc2N1 (configuration not stated)	Tau FP inhib inconclusive (no result: KDM4E inh)
Oc1c(Cl)cc(Cl)c2c1NCCC2	Tau fluor cs inconclusive, Tau FP inhib inconclusive, Tau ThT inhib 14µM, KDM4E inh inconclusive
COc1ccc(-c2ccc(CCC(=O)O)n2C(C)C)cc1	Tau ThT inhib inconclusive, KDM4E inh inconclusive
COc1cccc(OCCNc2cc(Cl)ccc2[N+](=O)[O-])c1	Tau ThT inhib 8.9µM
Cc1nnc(N2CCN(c3ccccc3)CC2)[nH]c1=O	none
CCOc1c(O)ccc(/C=C2\SC(=S)NC2=O)c1[N+](=O)[O-]	Tau fluor cs inconclusive, Tau FP inhib inconclusive, Tau ThT inhib 10µM
CCN1CCN(c2cc(C)c3cc(NC(=O)Cc4ccc(OC)c(OC)c4)ccc3n2)CC1	Tau ThT inhib inconclusive, KDM4E inh inconclusive
CC(=O)Nc1ccc(-c2csc(NC(=O)CCCc3cccs3)n2)cc1	Tau fluor cs inconclusive, Tau ThT inhib inconclusive, KDM4E inh inconclusive
CCN(CCCNC(=O)CCNC(=O)Cn1ccc2ccccc2c1=O)c1ccccc1	none
COc1cccc(C(=O)NC(=S)Nc2ccc(N(C)C)cc2)c1	Tau fluor cs inconclusive, Tau ThT inhib 7.9µM
CC(=O)c1cccc(NC(=O)Nc2cnn(Cc3ccc(Cl)cc3Cl)c2)c1	Tau fluor cs 8.9µM[quencher], Tau FP inhib inconclusive
O=C(NCCc1ccccc1)c1ccc(NCC2CCCO2)c([N+](=O)[O-])c1 (configuration not stated)	Tau ThT inhib 16µM
